Assay results as given in the supplement of paper PMC11417369.
± gives the standard deviation of the averaged measurements. In all, about 25,000 sequences were measured (“ln(normalized median fluorescence intensity)”: median about 8.9, highest 2% from about 10 on). The full list was thinned out, with the highest values kept by preference.

tested on: PfAP2-LT AP2 domain (GST-tagged); assay: gcPBM binding intensity (ln(normalized median fluorescence intensity)); higher = stronger DNA binding
Method in brief: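 After 1 h on an Agilent 4 × 180k array of primer-extended double-stranded 36-bp intergenic genomic probes and negative controls, bound GST-tagged P. falciparum DNA-binding domains were detected with Alexa488 anti-GST antibody and scanned at 488 nm. The domains had been expressed in E. coli, and binding took place in 1× PBS with 1% milk, 0.2 mg/ml BSA, 0.5% salmon testes DNA and 0.03% Triton X-100. Binding intensity is the highest Masliner-normalised natural-log median intensity across replicate spots of either probe orientation.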

Row | Sequence | gcPBM binding intensity (ln)
1 | AAAAAAAAAAAAAACACACACACACCCATACCCATA [CACACA_site5577] | 10.215 ± 0.0071
2 | ACATGAAGATATTTTTGTCCGTACAAATTCATATGA [XGTACX_site1837] | 8.66 ± 0.23
3 | TAAGACATGATATATACACACCTTGTTTTAATTTTC [CACACA_site5282] | 8.86 ± 0.45
4 | AAAAAAAAAAAACACACACACACACCCATATATAAA [CACACA_site1170] | 9.995 ± 0.064
5 | AATACAGACAGACACACACACAAAATAAAATACAAA [CACACA_site245] | 9.95 ± 0.38
6 | TATGTTTTTACGTGTGTGCACTTTGTAGAGATAAGT | 9.06 ± 0.38
7 | CACATACACATACACATACACACGCATAGAAACATA [CACACA_site2136] | 9.71 ± 0.28
8 | TAAAATATAAAACACACACACATATATATATATATT [CACACA_site224] | 9.72 ± 0.11
9 | GATGATACAAAGTAATGTACATAAATACACATATTG [XGTACX_site3177] | 9.03 ± 0.44
10 | GGAATATAAATACATACACACATATATATATATATA [CACACA_site4998] | 10 ± 0.33
11 | ATTATATAAGTACACAAACAAGTATGAGATTCAAAA [GTGCAC_negctrl_site119] | 8.88 ± 0.5
12 | CACAGACACGGACACACACACACAAAAAAAAAAAGA [CACACA_site4436] | 10.1 ± 0.55
13 | TATACTCAGAAACACACACACACACCCAAAAAAAAA [CACACA_site4434] | 10.1 ± 0.35
14 | AATACATATAAAAGTACACACACACCCATATATATA [CACACA_site8220] | 9.97 ± 0.13
15 | ATATTAAGGTTTATATTTTAACTTATTATTTTATTC [CACACA_negctrl_site795] | 8.7 ± 0.49
16 | TGAAAAAAAAAATACACACACGAGTTGTTATACATA [CACACA_site7486] | 9.09 ± 0.43
17 | TATATATATATGTGCACACCAATTGTATGTAATATA [CACACA_site3889] | 9.32 ± 0.2
18 | TATATATATATATATATATATATATATGTGTATGTA [TGCATGCA_negctrl_site255] | 10.2 ± 0.26
19 | GTAATACCCAAACACACACACATACCCATATATATA [CACACA_site5510] | 10.1 ± 0.29
20 | GAATACATAATAACATGTACACACATTCTTCTATAA [XGTACX_site8725] | 9.01 ± 0.36
21 | CACATACAGACATACACACACATATATATTAATATA [CACACA_site546] | 9.56 ± 0.41
22 | ATAATAAATGATAGCACACATATGTACATAAATACA [CACACA_site4634] | 9.24 ± 0.31
23 | CATATATAGATATATACACACATACATACATACATA [CACACA_site7748] | 9.3 ± 0.27

Row | Sequence | gcPBM binding intensity (ln)
24 | AAAGGATATAGACACACACACACATATATATATATA [CACACA_site2200] | 10.3 ± 0.32
25 | AATTTGAAATATGTGGTGCAGTTATATAATATGTTT [GTGCAC_site9885] | 8.87 ± 0.41
26 | ACTTGACACGGACACACACACATATATAAAAAAAAA [CACACA_site4576] | 9.53 ± 0.51
27 | ATATATATATATATATGTACATATATTCGATTATTA [XGTACX_site557] | 9.695 ± 0.035
28 | CAATCAACAAAACATACACACACATATATATATATA [CACACA_site8979] | 10 ± 0.33
29 | ATAAAAATAAAAAGTGTGCACACAAAAATATATATA [GTGCAC_site9931] | 9.62 ± 0.36
30 | AATCTGATTTGTATATGTACACAAATATTTTTATTT [XGTACX_site5295] | 8.99 ± 0.53
31 | CTAATGATCATATATACACACACACTAATAAAAAAA [CACACA_site9329] | 9.64 ± 0.14
32 | AAAAAATGCGACATGTGTACACATATATATATATAT [XGTACX_site1679] | 9.81 ± 0.3
33 | TTAATAACAAAATAAACACACATATATAAATACCCA [CACACA_site4960] | 9.11 ± 0.4
34 | AAAATACACGCATACACACACACACCCACCCATATA [CACACA_site639] | 10.4 ± 0.14
35 | CATATAATTATATATCGTACATATTAATATAATTAC [XGTACX_site401] | 8.68 ± 0.38
36 | CCCTCCCCATGTTTAGTGCAAAAATATTTGAAATTG [GTGCAC_site9873] | 10.1 ± 0.057
37 | ATTATGTTTCTTTTTTTTTTTAAAGGATGTCTTTTT [CACACA_negctrl_site974] | 8.62 ± 0.56
38 | GTTTTTTTTTTTTTGGTGCGTCATTTTCAAAAGAAG [GTGCAC_site9745] | 8.57 ± 0.41
39 | CACAAAAAAAATTATACACACACACCCATATATATA [CACACA_site8255] | 9.82 ± 0.11
40 | AAAAAAAAAAAAAACACACACACACCCACATATACA [CACACA_site2663] | 10.2 ± 0.16
41 | AAAAAAAAAAGACACACACACACATAAATATAAATA [CACACA_site6215] | 10.2 ± 0.42
42 | TATACAGACAGACACACACACATATATATATATATA [CACACA_site1734] | 10.3 ± 0.13
43 | TATATATATATATATACACACATACAGATATATATT [CACACA_site4629] | 9.5 ± 0.38
44 | AAAAATGAAAGGTGTACACATACAAACATAGAAAGA [CACACA_site5020] | 9.38 ± 0.52
45 | TTATTACATAACAATATACACACTATTGATTAAAGA [CACACA_site2933] | 8.68 ± 0.39
46 | TACGAAATCATATGTACACACACATATATATATATA [CACACA_site5216] | 9.8 ± 0.14

Row | Sequence | gcPBM binding intensity (ln)
47 | TTAGGCAAGGCGGGGGGTACGTTTTTATATAATTAT [XGTACX_site8029] | 10.2 ± 0.14
48 | ATTATATTTATGTTGGTGCATTATACATGAAATTTA | 8.68 ± 0.4
49 | TATTTACATATTTATATACACACTTTTGCGTGTCTG [CACACA_site1110] | 9.36 ± 0.67
50 | TATATATACAGACACATACACACAAATAAAAAAACA [CACACA_site3413] | 9.39 ± 0.35
51 | TTATTATTCCCTCATTTTGTTACCATTATTTCAATT [CACACA_negctrl_site1023] | 8.88 ± 0.54
52 | CATACACCCATACATACACACATACAGATATATATA [CACACA_site5123] | 9.29 ± 0.33
53 | AAAAAAAACAGACACACACACAAATACATACACAAA [CACACA_site705] | 9.72 ± 0.31
54 | CATACATACAAACACACACACACACCGATATATATA [CACACA_site8952] | 10.29 ± 0.092
55 | ATAAAAAAGAAACAAACACACATACATACAAACAAA [CACACA_site4256] | 9.47 ± 0.33
56 | TAAATTAAAAAACACACACACAAAAAAAAAAAAAAA [CACACA_site2263] | 9.41 ± 0.51
57 | ATAAATATTAAAAGTACACACAGATACACTAATTAT [CACACA_site1808] | 9.16 ± 0.36
58 | TGAACTCACGAGCACACACACACATATATATATATA [CACACA_site8248] | 10.3 ± 0.25
59 | CACAAGAAAGTTCACACACACACATATATATATATA [CACACA_site6009] | 9.93 ± 0.62
60 | ATACAATAAAGGTGTACACATATATGATGCAAGATG [CACACA_site5897] | 9.29 ± 0.52
61 | TTTGCTTCGATATATTCACACATTTTTTTTCTTATT [CACACA_site4499] | 8.91 ± 0.46
62 | ATATATATATGTATGTATATATATATATATATGTTT [CACACA_negctrl_site248] | 9.08 ± 0.34
63 | AACAAACACAGACACACACACACACTAATATGATTA [CACACA_site8770] | 10.2 ± 0.45
64 | GGTCATCATCGGTATTGTACAAAAATGTGAAAATTA [XGTACX_site639] | 8.73 ± 0.48
65 | ATTTATGAAAGAAATAGTACACACATAAACATTTGT [XGTACX_site5862] | 9.03 ± 0.36
66 | TATAAAAAAATATATATATATATATATATATAAATA [TGCATGCA_negctrl_site22] | 9.09 ± 0.37
67 | ATTATGTGCCAATACACACACACATCTATATTTATA [CACACA_site6359] | 9.67 ± 0.18
68 | CATACATACAAACACACACACATATATATATATATA [CACACA_site43] | 10.16 ± 0.042
69 | ATAAAGCACACCGACACACACATATATATATATATA [CACACA_site1047] | 10.54 ± 0.099

Row | Sequence | gcPBM binding intensity (ln)
70 | AAAAATAAAAAAATGACACACATATATATATATATA [CACACA_site2307] | 9.85 ± 0.11
71 | TATCATAAAATATGTAGTACGTATATATATAAAAAT [XGTACX_site5455] | 8.97 ± 0.41
72 | TTCTGAACAAAATTATATATTTATTTTTATTTTCAT [CACACA_negctrl_site422] | 8.48 ± 0.5
73 | CAAAGACACAAACACACACACACATACATACATACA [CACACA_site453] | 10.3 ± 0.42
74 | ACAAAAAAAATAAGCACACATATATATATATATATA [CACACA_site816] | 10.1 ± 0.38
75 | TTATTGCGCACAATTTGTACATATATATATATAGAA [XGTACX_site7573] | 8.84 ± 0.4
76 | TACATATATATAAATACACACACACCCACCTTATAA [CACACA_site9346] | 9.88 ± 0.15
77 | TAGATACAGAAACACACACACACATACATATATACA [CACACA_site3437] | 9.97 ± 0.24
78 | TAGATACATACACGCACACACATATATAAATAAATA [CACACA_site6157] | 9.68 ± 0.35
79 | TAAAAAAAAACATGATGTACATAAAATTTTTTACTT [XGTACX_site7056] | 8.59 ± 0.47
80 | GATAATTATGGACACACACACACACCCACAACTAAA [CACACA_site8824] | 10.2 ± 0.35
81 | TACACCCACCAACACACACACACACTAATAAAAAAA [CACACA_site8060] | 10.1 ± 0.44
82 | TGAAATGATATATAAACACACATATATATATATATA [CACACA_site3511] | 9.62 ± 0.25
83 | AAAAAAAAAAAAAAAACACACATACACGCACGCACA [CACACA_site7569] | 9.35 ± 0.23
84 | GAAATATTGAAACACACACACAAACATATATATATA [CACACA_site1911] | 10.1 ± 0.26
85 | AATATAAATAAAAACACACACACACGGATATTTATA [CACACA_site7134] | 10 ± 0.25
86 | CCCACAAAGGAATATACACACATATATATATATATA [CACACA_site4091] | 9.95 ± 0.18
87 | TTGTAAGAAAAACACACACACACATATATATATATA [CACACA_site795] | 10.1 ± 0.014
88 | TCATTTCAATACACAAGTACGTATATGGTTATATTG [XGTACX_site6021] | 8.82 ± 0.4
89 | CAAATACACGGACACACACACACAAAAAAAAAAAAA [CACACA_site6385] | 10 ± 0.71
